Bioassay records deposited in PubChem BioAssay by National Center for Advancing Translational Sciences (NCATS).
HepG2 viability: kills HepG2 cells in TGF-b inhibitor counter-screen. HepG2 CAGA-GFP viability, ATP luminescence, 18 h. Potency, µM (doses to about 46.1 µM), for the others: at the top dose activity change, negative = cytotoxicity, most hits filed as cytotoxic. 410,000 tested, 0.76% active; also: potency is read from the fitted curve at half-maximal effect
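CellTiter-Glo luminescence gave cytotoxicity after 18 hours at 37 degrees C. The cells were HepG2 CAGA-GFP in 1% FBS DMEM, stimulated with 500 pg/mL TGF-beta after compound addition. %Activity was normalised to no-cell wells (complete cell-killing) and DMSO (no toxicity), and curves were fitted and classified.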
TDP1 cell noCPT: qHTS for Inhibitors of human tyrosyl-DNA phosphodiesterase 1 (TDP1): qHTS in cells in absence of CPT | DT40 Tdp1-/- hTDP1 cells, no CPT, ATP luminescence, 48 h | Potency, µM (top dose mostly 46.2 µM), without a hit: at the top dose activity change, negative = growth inhibition, actives largely listed as inhibitors | 420,000 tested, 15% active; also: potency is read from the fitted curve at half-maximal effect; % is scaled to controls: 0 for no effect and ±100 for the full control effect; nearly all actives have a fitted effect of over 55% in size
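Seeded 400 DT40-hTDP1 cells/well (vehicle DMSO, no 20 nM CPT); pinned compounds; ≥48 hr at 37 °C; CellTiter-Glo luminescence as viability measure.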
TDP1 inh: TDP1 (human) enzyme inhibition | recombinant TDP1, AlphaScreen DNA substrate cleavage | Potency, µM (titrated, usually from 130 µM), without a hit: at the top dose activity change, negative = inhibition, most hits filed as inhibitors | 350,000 tested, 0.28% active | AID 485290; also: potency is read from the fitted curve at half-maximal effect; % is scaled to controls: 0 for no effect and ±100 for the full control effect; nearly all actives have a fitted effect of over 40% in size
Target sequence (Q9NUW8 whole entry, looked up): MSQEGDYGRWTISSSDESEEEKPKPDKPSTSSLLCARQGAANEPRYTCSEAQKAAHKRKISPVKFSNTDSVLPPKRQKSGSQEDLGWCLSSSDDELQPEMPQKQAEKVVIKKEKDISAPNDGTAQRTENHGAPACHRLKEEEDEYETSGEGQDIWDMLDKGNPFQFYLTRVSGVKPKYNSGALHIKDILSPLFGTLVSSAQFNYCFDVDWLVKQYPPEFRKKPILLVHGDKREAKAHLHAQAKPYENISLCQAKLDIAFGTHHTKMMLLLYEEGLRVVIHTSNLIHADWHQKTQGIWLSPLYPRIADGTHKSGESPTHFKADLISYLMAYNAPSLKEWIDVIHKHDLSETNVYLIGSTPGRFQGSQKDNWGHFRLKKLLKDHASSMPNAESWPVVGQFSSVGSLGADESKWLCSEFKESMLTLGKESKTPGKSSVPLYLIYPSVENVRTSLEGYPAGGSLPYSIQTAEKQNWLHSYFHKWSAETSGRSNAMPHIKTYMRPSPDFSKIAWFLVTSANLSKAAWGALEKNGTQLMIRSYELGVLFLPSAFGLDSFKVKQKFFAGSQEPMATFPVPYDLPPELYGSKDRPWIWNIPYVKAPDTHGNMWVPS
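Recombinant human Tdp1 (E. coli-expressed, 1 nM final) preincubated with compounds 15 min at room temperature, then 5'-biotin/3'-phosphotyrosine-FITC DNA substrate (15 nM final) added for 5 min. AlphaScreen beads (10 ug/ml final) added 10 min; cleavage lowers signal.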
TGFb SMAD3 inh: blocks TGF-b signaling. HepG2 CAGA-GFP TGF-b/SMAD3 reporter, GFP fluorescence, 18 h; TGF-beta stimulated, 500 pg/mL final. Potency, µM (top dose mostly 46.1 µM), for inactives: at the top dose activity, negative = inhibition, actives largely listed as inhibitors. 410,000 tested, 1.2% active. AID 588855; also: potency is read from the fitted curve at half-maximal effect; % is scaled to controls: 0 for no effect and ±100 for the full control effect; nearly all actives have a fitted effect of over 65% in size
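Using HEPG2 CAGA-GFP reporter cells at 1000 cells/well, we pinned test compounds, stimulated with recombinant TGF-beta (500 pg/mL final) and measured total well GFP after 18 h.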
IL-1B inflam inh: inflammasome signaling inhibition, IL-1 beta readout. THP-1 LPS/ATP IL-1B secretion, AlphaLISA, 16 h; active compounds read low. activity change, % at 57.5 µM. 360,000 tested, 4.7% active; in the data active = activity change below about -50%; inconclusive = mostly about -30% to -49%; also: % is scaled to controls: 0 for no effect and ±100 for the full control effect
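Secreted IL-1B measured by AlphaLISA bead assay after 16 h compound exposure of THP-1 cells; compounds (final up to 57.5 uM) added 1 h before LPS (250 ng/mL) and ATP (1.25 mM) stimulation; lower signal means less secretion.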
TDP1 cell CPT: DT40-hTDP1 cell growth loss with CPT; chicken DT40 Tdp1-/-;hTDP1 cells + 20 nM CPT, ATP luminescence, 48 h; Potency, µM (titrated, usually from 46.2 µM), for the others: at the highest dose activity change, negative = growth inhibition, actives largely listed as inhibitors; 420,000 tested, 12% active; AID 686979; also: potency is read from the fitted curve at half-maximal effect; % is scaled to controls: 0 for no effect and ±100 for the full control effect; nearly all actives have a fitted effect of over 55% in size
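Chicken DT40 Tdp1-/- cells stably complemented with human TDP1 were seeded at 400 cells/well in medium containing 20 nM camptothecin, exposed to pin-transferred compounds, and grown at 37 °C for at least 48 hr. Viability was read as ATP luminescence.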
* marks the source's active call; other numbers are inactive results; ? = inconclusive; . = not tested or not shown. Hits are enriched below; roughly 19% of the tested compounds scored in any of these assays. Unless noted, calls follow the shape of the dose curve; as a rule, active = well fitted curve in the direction sought with a large enough effect; inconclusive = small, poorly fitted or top-dose-only effect, or another doubt; inactive = no such curve, though single readings can be large; an effect the other way counts as inactive or inconclusive.

SMILES	HepG2 viability	TDP1 cell noCPT	TDP1 inh	TGFb SMAD3 inh	IL-1B inflam inh	TDP1 cell CPT
Cc1ccc(NC(=O)CN2C(=O)CCc3ccccc32)cc1C	-47.3%	?	5.2%	-19.5%	.	?
O=C1N/C(=C\c2ccccc2)c2ccccc21	-30.0%	23.1µM*	-1.1%	-4.3%	33.9	20.6µM*
Cc1ccc(NC(=O)c2ccc(CNS(=O)(=O)c3ccc4c(c3)C(C)(C)C(=O)N4C)cc2)cc1C	-26.6%	11.6µM*	0.0%	?	.	14.6µM*
Cc1cccc(NC(=O)c2ccc(CNS(=O)(=O)c3ccc4c(c3)C(C)(C)C(=O)N4C)cc2)c1	-12.0%	11.6µM*	-5.1%	-28.0%	.	20.6µM*
Cc1sc(-n2cccc2)c(C(C)NC(=O)Nc2cccc(C(F)(F)F)c2)c1C (centres undefined)	-36.7%	20.6µM*	1.0%	.	.	?
CC[C@H](C)[C@H](NC(=O)[C@H](C)NC(=O)[C@H](Cc1cnc[nH]1)NC(=O)[C@@H]1CCCN1C(=O)CNC(=O)[C@H](CC(C)C)NC(=O)[C@H](CC(C)C)NC(=O)[C@H](Cc1ccc(O)cc1)NC(=O)CNC(=O)[C@H](C)NC(=O)[C@H](CO)NC(=O)[C@H](CC(N)=O)NC(=O)[C@H](CC(C)C)NC(=O)[C@@H](NC(=O)[C@H](Cc1c[nH]c2ccccc12)NC(=O)CN)[C@@H](C)O)C(=O)N[C@@H](CC(=O)O)C(=O)N[C@@H](CC(N)=O)C(=O)N[C@@H](Cc1cnc[nH]1)C(=O)N[C@@H](CCCNC(=N)N)C(=O)N[C@@H](CO)C(=O)N[C@@H](Cc1ccccc1)C(=O)N[C@@H](CO)C(=O)N[C@@H](CC(=O)O)C(=O)N[C@@H](CCCCN)C(=O)N[C@@H](Cc1cnc[nH]1)C(=O)NCC(=O)N[C@@H](CC(C)C)C(=O)N[C@H](C(N)=O)[C@@H](C)O	.	.	15.4%	.	.	.
CC(C)(C)NC(=O)C(c1ccnc2ccccc12)n1c(=O)c(-c2cc3ccccc3[nH]2)nc2ccccc21 (centres undefined)	.	18.4µM*	.	.	6.7	?
CC(C)(C)NC(=O)N1CCN(c2ncccc2C(F)(F)F)CC1	17.6%	-17.6%	3.8%	15.2%	23.6	-5.8%
Cc1ccc(-c2c[nH]c(=S)n2-c2ccccc2F)cc1	3.9%	23.1µM*	6.9%	0.8%	-1.9	?
COc1ccc(C(C[N+](=O)[O-])C2(c3ccc(OC)c(OC)c3)C(=O)c3ccccc3C2=O)cc1 (centres undefined)	17.8µM*	4.11µM*	11.0%	?	-102.4*	?
CCCc1c(C)nn(C(=O)/C(C#N)=N/Nc2ccccc2[N+](=O)[O-])c1C	-0.5%	-20.9%	4.8%	0.1%	0.8	-5.4%
Cc1cc(Cl)ccc1NC(=O)CCS(=O)(=O)c1ccc2c(c1)CC(C)N2C(=O)C1CC1 (centres undefined)	-21.8%	?	2.8%	?	.	11.6µM*
Cc1ccc(Cl)cc1Nc1nn2c(=O)c3ccc(C(=O)NC(C)c4ccccc4)cc3nc2s1 (centres undefined)	-9.9%	3.26µM*	2.8%	-25.1%	.	6.51µM*
COc1ccccc1CNC(=O)CN1C(=O)c2cccnc2Oc2ccccc21	-7.6%	-20.2%	2.5%	.	.	-4.4%
COC(=O)c1ccc(Cl)cc1NC(=O)NC(C)c1c(-n2cccc2)sc(C)c1C (centres undefined)	-26.3%	?	3.9%	.	.	?
CC(C)(C)n1ncc2c(=O)n(Cc3cc(F)c(F)cc3Cl)cnc21	6.1%	.	.	9.1%	.	.
Cc1ccc(S(=O)(=O)N2CCN(C(=O)CCC(=O)NCc3cccc(C(F)(F)F)c3)CC2)cc1	-30.0%	-28.1%	3.6%	-21.6%	0.3	?
COC(=O)CSC1=C(C#N)C(=O)NC(c2ccccc2)S1 (centres undefined)	1.2%	2.06µM*	10.7%	-3.3%	?	2.59µM*
Cc1ccccc1OCC(O)Cn1c(Br)nc2c1c(=O)[nH]c(=O)n2C (centres undefined)	-13.4%	?	8.9%	-5.3%	42.8	13µM*
Cc1ccc(S(=O)(=O)N2CCC(C(=O)OCC(=O)N3CCCC(C)C3)CC2)cc1C (centres undefined)	6.8%	-2.2%	-0.2%	-6.0%	17.5	15.9%
CCNc1ncc2nc(-c3ccc(F)cc3)c(=O)n(CCc3ccccc3)c2n1	.	12.8%	.	.	.	-3.0%
CCCc1nnc(N2C(=O)c3oc4ccc(F)cc4c(=O)c3C2c2ccc(C(=O)OC)cc2)s1 (centres undefined)	14.0%	-15.1%	2.1%	-0.2%	.	-9.2%
O=C(NCC(c1ccco1)N1CCN(c2ccccc2F)CC1)C(=O)NC1CCCC1 (centres undefined)	4.3%	9.2µM*	.	8.8%	6.3	?
CCOc1ccc(-n2c(=O)c3c4c(sc3n(Cc3cccc(Cl)c3)c2=O)CCCC4)cc1	-5.2%	-6.2%	0.0%	1.0%	.	-17.4%
O=c1[nH]c2cc([N+](=O)[O-])ccc2c2ccccc12	4.0%	-21.3%	.	-6.0%	-2.6	-17.2%
SMILES	HepG2 viability	TDP1 cell noCPT	TDP1 inh	TGFb SMAD3 inh	IL-1B inflam inh	TDP1 cell CPT
Cc1nn(S(=O)(=O)c2ccc(F)cc2)c(C)c1S(=O)(=O)N1CCCCCC1	-7.7%	2.5%	4.1%	?	.	9.2%
C=CCOc1cccc(/C=N/NC(=O)CC(=O)NC2CCCCC2)c1	-7.0%	2.2%	0.0%	11.4%	-0.8	2.4%
COCCOc1ccc(C(F)(F)F)cc1NC(=O)c1ccccc1	8.8%	-14.5%	2.8%	13.6%	0.2	5.2%
COc1ccc(Cl)cc1NC(=O)Cn1c(=O)n2nc(-c3ccccc3)nc2c2ccccc21	-24.1%	-23.7%	3.8%	-40.8%	.	-4.9%
CCCCn1nnnc1C(c1ccccc1)N1CCN(c2cccc(C)c2C)CC1 (centres undefined)	.	16.4µM*	.	.	-15.3	?
CN(C)c1ccc(/C=C/c2c(Cl)cnc3ccccc23)cc1	-36.8%	11.2µM*	.	-31.7%	.	11.2µM*
CC[C@H](C)[C@H](NC(=O)[C@H](CCC(=O)O)NC(=O)[C@H](CO)NC(=O)[C@@H](NC(=O)[C@H](C)N)C(C)C)C(=O)N[C@@H](CCC(N)=O)C(=O)N[C@@H](CC(C)C)C(=O)N[C@@H](CCSC)C(=O)N[C@@H](Cc1cnc[nH]1)C(=O)N[C@@H](CC(N)=O)C(=O)N[C@@H](CC(C)C)C(=O)NCC(=O)N[C@@H](CCCCN)C(=O)N[C@@H](Cc1cnc[nH]1)C(=O)N[C@@H](CC(C)C)C(=O)N[C@@H](C)C(=O)N[C@@H](CO)C(=O)N[C@H](C(=O)N[C@@H](CCC(=O)O)C(=O)N[C@@H](CCCNC(=N)N)C(=O)N[C@@H](CCSC)C(=O)N[C@@H](CCC(N)=O)C(=O)N[C@@H](Cc1c[nH]c2ccccc12)C(=O)N[C@@H](CC(C)C)C(=O)N[C@@H](CCCNC(=N)N)C(=O)N[C@@H](CCCCN)C(=O)N[C@@H](CCCCN)C(=O)N[C@@H](CC(C)C)C(=O)N[C@@H](CCC(N)=O)C(=O)N[C@@H](CC(=O)O)C(=O)N[C@H](C(=O)N[C@@H](Cc1cnc[nH]1)C(=O)N[C@@H](CC(N)=O)C(=O)N[C@@H](Cc1ccccc1)C(=O)O)C(C)C)C(C)C	.	.	11.5%	.	.	.
O=[N+]([O-])c1ccc(C[n+]2cc(-c3ccccc3)n3c2CCCCC3)cc1	16.9%	11.6µM*	8.1%	22.6%	-7.3	?
Cc1cc(C)nc(SCc2nnc(SCC(=O)Nc3nc(-c4ccccc4)cs3)n2C)n1	3.6%	25.9µM*	4.7%	-14.8%	2.8	?
CN(C)CCCN1C(=O)c2cc3ccccc3cc2C1=O	-29.3%	-19.4%	1.6%	0.3%	-5.6	-1.4%
COc1ccc(C(=O)Nc2ccccc2C(=O)Nc2ccncc2)cc1	-35.1%	16.4µM*	4.3%	-0.4%	-17.7	?
CC(=O)c1cccc(-c2ccnc3c2CC(C(=O)NCc2ccco2)O3)c1 (centres undefined)	-30.8%	0.82µM*	.	8.7%	52.6	0.82µM*
CCOc1ccc(NC(=O)Cn2c(=O)n(CCc3ccccc3)c(=O)c3c4c(sc32)CCCC4)cc1	0.8%	-29.3%	1.8%	-0.1%	.	4.0%
O=C(Nc1nc2ccc(Oc3ccccc3)cc2s1)c1cc([N+](=O)[O-])ccc1N1CCOCC1	1.5%	13µM*	2.6%	?	-17.8	?
C[C@@H]1CN([C@H](C)CO)C(=O)c2c(c3ccccc3n2C)-c2ccccc2CO[C@H]1CN(C)Cc1ccc(C(F)(F)F)cc1	20µM*	20.6µM*	.	?	?	?
